In PubChem BioAssay (NCATS):
Records with an inconclusive call do not appear. Unmarked numbers belong to inactive results. The call rests on the fitted dose curve; in most records, active means well fitted inhibition curve with a large enough effect; inconclusive means small, poorly fitted or top-dose-only effect; inactive means flat fitted curve, though single readings scatter.

These compounds were tested on ATS189 (assay: qHTS profiling for inhibitors of Plasmodium falciparum proliferation (AID 504749;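 further: 0% = DMSO vehicle and full inhibition = artemisinin control; nearly all actives have a fitted effect of over 60% in size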)). Details: P. falciparum in erythrocytes, SYBR Green DNA, 72 h; series mostly up to 28.7 µM; activity, negative = inhibition: at the top concentration.
How it was run: (§1)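 Three-day growth assay of blood-stage parasites in erythrocytes (0.3% parasitemia, 2.5% hematocrit) at 37 C, 5% CO2, quantified by SYBR Green DNA staining after overnight detergent lysis.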

| SMILES | activity, negative = inhibition |
| --- | --- |
| O=C(O)Cc1ccc(CCNS(=O)(=O)c2ccc(Cl)cc2)cc1 | -1.85% |
| NS(=O)(=O)c1ccc(NC(=O)CCC(=O)O)cc1 | 10.9% |
| C=CCSCC1Nc2cc(Cl)c(S(N)(=O)=O)cc2S(=O)(=O)N1 (stereo not given) | 1.77% |
| Cc1cccc(C)c1NC(=O)CC12CCCN1CCC2 | 2.8% |
| CC(=O)Nc1cccc(O)c1 | 8.75% |
| CNCc1ccccc1 | 4.57% |
| COc1ccc(C(=O)NCc2ccc(OCCN(C)C)cc2)cc1OC | 0.958% |
| C=CCNC(N)=S | 4.19% |
| NS(=O)(=O)c1cc(-c2nn[nH]n2)c(NCc2cccs2)cc1Cl | 5.54% |
| CCOc1ccc(C(=O)OCCN(CC)CC)cc1 | 7.26% |
| Cc1c(N(C)C)c(=O)n(-c2ccccc2)n1C | 1.75% |
| CCc1cccc(CC)c1NC(=O)CN(CC(=O)O)CC(=O)O | 1.14% [at 12.8 µM] |
| COC(=O)c1cccnc1 | 3.5% |
| Cc1ccc(S(=O)(=O)NC(=O)NC2CCCCCCC2)cc1 | 5.56% |
| CCCCCCCCCCCCCCCCC(C(=O)O)C(O)(CC(=O)O)C(=O)O (stereo not given) | 8.74% |
| Cn1c(=O)c2c(ncn2CCO)n(C)c1=O | 12.8% |
| CCCC(O)C(CC)CO (stereo not given) | 7.55% |
| CCCCCC(N)=O | 0.76% |

| SMILES | activity, negative = inhibition |
| --- | --- |
| O=C(O)c1ccc[n+]([O-])c1 | 2.75% |
| CC(CSC(=O)c1ccccc1)C(=O)N1C[C@@H](Sc2ccccc2)C[C@H]1C(=O)O (stereo not given in full) | 18.5% |
| CCOc1cc(NC(C)=O)ccc1C(=O)OC | 13.4% |
| C[C@@H](N)C(=O)O | 6.58% |
| NS(=O)(=O)c1cc2c(cc1C(F)(F)F)NCNS2(=O)=O | 3.57% [at 12.8 µM] |
| NC(=O)NS(=O)(=O)c1ccc(N)cc1 | 10.2% |
| O=C(O)c1ccccc1C(=O)Nc1ccc(S(=O)(=O)Nc2nccs2)cc1 | 12.5% |
| CC(=O)NS(=O)(=O)c1ccc(N)cc1 | 9.82% |
| O=C(O)Cn1c(C(=O)Nc2nc(-c3ccccc3Cl)cs2)cc2ccccc21 | 4.2% |
| CC(O)CCCCn1c(=O)c2c(ncn2C)n(C)c1=O (stereo not given) | 3.93% |
| CCCCCCCCCCCCCCCCN | 14.7% |
| CN1CCCN=C1COC(=O)C(O)(c1ccccc1)C1CCCCC1 (stereo not given) | 10.3% |
| NS(=O)(=O)c1ccc(C(=O)O)cc1 | 13.4% |
| Cn1c([N+](=O)[O-])cnc1COC(N)=O | 13.6% |
| O=C(O)c1ccccc1OP(=O)(O)O | 14.7% |
| c1ccc2[nH]ccc2c1 | 5.96% |
| O=C(OOC(=O)c1ccccc1)c1ccccc1 | 2.82% |

Each compound was assayed on ATS95 in the same assay as above. Details: P. falciparum in erythrocytes, SYBR Green DNA, 72 h; series mostly up to 28.7 µM; activity, negative = inhibition: at the top concentration.
How it was run: as §1

| SMILES | activity, negative = inhibition |
| --- | --- |
| O=C(O)Cc1ccc(CCNS(=O)(=O)c2ccc(Cl)cc2)cc1 | 8.44% |
| NS(=O)(=O)c1ccc(NC(=O)CCC(=O)O)cc1 | -4.55% |
| C=CCSCC1Nc2cc(Cl)c(S(N)(=O)=O)cc2S(=O)(=O)N1 (stereo not given) | 6.59% |
| Cc1cccc(C)c1NC(=O)CC12CCCN1CCC2 | -5.69% |
| CC(=O)Nc1cccc(O)c1 | 12% |
| CNCc1ccccc1 | 3.94% |
| COc1ccc(C(=O)NCc2ccc(OCCN(C)C)cc2)cc1OC | 1.98% |
| C=CCNC(N)=S | 14.8% |
| NS(=O)(=O)c1cc(-c2nn[nH]n2)c(NCc2cccs2)cc1Cl | -4.85% |
| CCOc1ccc(C(=O)OCCN(CC)CC)cc1 | 6.66% |
| Cc1c(N(C)C)c(=O)n(-c2ccccc2)n1C | 13% |
| CCc1cccc(CC)c1NC(=O)CN(CC(=O)O)CC(=O)O | 13.1% [at 12.8 µM] |
| COC(=O)c1cccnc1 | 0.704% |
| Cc1ccc(S(=O)(=O)NC(=O)NC2CCCCCCC2)cc1 | 0.707% |
| CCCCCCCCCCCCCCCCC(C(=O)O)C(O)(CC(=O)O)C(=O)O (stereo not given) | -1.18% |
| Cn1c(=O)c2c(ncn2CCO)n(C)c1=O | 1.07% |
| CCCC(O)C(CC)CO (stereo not given) | 7.02% |
| CCCCCC(N)=O | 1.31% |

| SMILES | activity, negative = inhibition |
| --- | --- |
| O=C(O)c1ccc[n+]([O-])c1 | -4.08% |
| CC(CSC(=O)c1ccccc1)C(=O)N1C[C@@H](Sc2ccccc2)C[C@H]1C(=O)O (stereo not given in full) | 5.72% |
| CCOc1cc(NC(C)=O)ccc1C(=O)OC | 2.86% |
| C[C@@H](N)C(=O)O | 6.14% |
| NS(=O)(=O)c1cc2c(cc1C(F)(F)F)NCNS2(=O)=O | 12.3% [at 12.8 µM] |
| NC(=O)NS(=O)(=O)c1ccc(N)cc1 | 0.793% |
| O=C(O)c1ccccc1C(=O)Nc1ccc(S(=O)(=O)Nc2nccs2)cc1 | 5.04% |
| CC(=O)NS(=O)(=O)c1ccc(N)cc1 | 1.89% |
| O=C(O)Cn1c(C(=O)Nc2nc(-c3ccccc3Cl)cs2)cc2ccccc21 | -0.44% |
| CC(O)CCCCn1c(=O)c2c(ncn2C)n(C)c1=O (stereo not given) | -2.73% |
| CCCCCCCCCCCCCCCCN | -2.82% |
| CN1CCCN=C1COC(=O)C(O)(c1ccccc1)C1CCCCC1 (stereo not given) | -3% |
| NS(=O)(=O)c1ccc(C(=O)O)cc1 | -0.181% |
| Cn1c([N+](=O)[O-])cnc1COC(N)=O | 6.2% |
| O=C(O)c1ccccc1OP(=O)(O)O | -1.67% |
| c1ccc2[nH]ccc2c1 | 1.43% |
| O=C(OOC(=O)c1ccccc1)c1ccccc1 | -0.835% |

Each compound was assayed on C2A in the same assay as above. Details: P. falciparum in erythrocytes, SYBR Green DNA, 72 h; series mostly up to 28.7 µM; activity, negative = inhibition: at the top concentration.
How it was run: as §1

| SMILES | activity, negative = inhibition |
| --- | --- |
| O=C(O)Cc1ccc(CCNS(=O)(=O)c2ccc(Cl)cc2)cc1 | -9.69% |
| NS(=O)(=O)c1ccc(NC(=O)CCC(=O)O)cc1 | -0.695% |
| C=CCSCC1Nc2cc(Cl)c(S(N)(=O)=O)cc2S(=O)(=O)N1 (stereo not given) | 1.25% |
| Cc1cccc(C)c1NC(=O)CC12CCCN1CCC2 | 4.74% |
| CC(=O)Nc1cccc(O)c1 | -1.22% |
| CNCc1ccccc1 | -5.09% |
| COc1ccc(C(=O)NCc2ccc(OCCN(C)C)cc2)cc1OC | 1.77% |
| C=CCNC(N)=S | 4.43% |
| NS(=O)(=O)c1cc(-c2nn[nH]n2)c(NCc2cccs2)cc1Cl | -4.17% |
| CCOc1ccc(C(=O)OCCN(CC)CC)cc1 | -4.77% |
| Cc1c(N(C)C)c(=O)n(-c2ccccc2)n1C | 8.61% |
| CCc1cccc(CC)c1NC(=O)CN(CC(=O)O)CC(=O)O | 3.77% [at 12.8 µM] |
| COC(=O)c1cccnc1 | -3.61% |
| Cc1ccc(S(=O)(=O)NC(=O)NC2CCCCCCC2)cc1 | -2.93% |
| CCCCCCCCCCCCCCCCC(C(=O)O)C(O)(CC(=O)O)C(=O)O (stereo not given) | -3.2% |
| Cn1c(=O)c2c(ncn2CCO)n(C)c1=O | 1.13% |
| CCCC(O)C(CC)CO (stereo not given) | -0.232% |
| CCCCCC(N)=O | -6.06% |

| SMILES | activity, negative = inhibition |
| --- | --- |
| O=C(O)c1ccc[n+]([O-])c1 | 2.82% |
| CC(CSC(=O)c1ccccc1)C(=O)N1C[C@@H](Sc2ccccc2)C[C@H]1C(=O)O (stereo not given in full) | 5.54% |
| CCOc1cc(NC(C)=O)ccc1C(=O)OC | 3.5% |
| C[C@@H](N)C(=O)O | 2.36% |
| NS(=O)(=O)c1cc2c(cc1C(F)(F)F)NCNS2(=O)=O | 1.37% [at 12.8 µM] |
| NC(=O)NS(=O)(=O)c1ccc(N)cc1 | -2.61% |
| O=C(O)c1ccccc1C(=O)Nc1ccc(S(=O)(=O)Nc2nccs2)cc1 | -7.63% |
| CC(=O)NS(=O)(=O)c1ccc(N)cc1 | 0.663% |
| O=C(O)Cn1c(C(=O)Nc2nc(-c3ccccc3Cl)cs2)cc2ccccc21 | -7.87% |
| CC(O)CCCCn1c(=O)c2c(ncn2C)n(C)c1=O (stereo not given) | -5.1% |
| CCCCCCCCCCCCCCCCN | 5.78% |
| CN1CCCN=C1COC(=O)C(O)(c1ccccc1)C1CCCCC1 (stereo not given) | 1.94% |
| NS(=O)(=O)c1ccc(C(=O)O)cc1 | -3.81% |
| Cn1c([N+](=O)[O-])cnc1COC(N)=O | 4.7% |
| O=C(O)c1ccccc1OP(=O)(O)O | -0.742% |
| c1ccc2[nH]ccc2c1 | 6.64% |
| O=C(OOC(=O)c1ccccc1)c1ccccc1 | 8.97% |
